# Screens as filed in PubChem BioAssay.
# DT40 TDP1 no CPT: qHTS for Inhibitors of human tyrosyl-DNA phosphodiesterase 1 (TDP1): qHTS in cells in absence of CPT | DT40 Tdp1-/- hTDP1 cells, no CPT, ATP luminescence, 48 h | Potency, µM (titrated, usually from 46.2 µM), inactives show at the top dose activity change, negative = growth inhibition, usual class: inhibitors | 420,000 tested, 15% active; also: potency is read from the fitted curve at half-maximal effect; nearly all actives have a fitted effect of over 55% in size
#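 Seeded 400 DT40-hTDP1 cells/well (vehicle DMSO, no 20 nM CPT); pinned compounds; ≥48 hr at 37 °C; CellTiter-Glo luminescence as viability measure.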
# HT1080 IDH1KD tx: HT-1080 IDH1 knockdown cell toxicity (counter line). HT-1080 IDH1 knockdown viability, ATP luminescence, 48 h. Potency, µM (top dose mostly 46.1 µM), for the others: at the highest dose activity, negative = toxicity, most hits filed as cytotoxic. 360,000 tested, 2% active;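 also: potency is read from the fitted curve at half-maximal effect; 0% = DMSO wells and -100% = cell-free medium wells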
#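 % activity derives from luminescence (CellTiter-Glo), normalised to DMSO and no-cell wells. HT-1080-IDH1KD cells, 750/well, had 48 h compound exposure at 37 °C.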
# ELG1 repair inh: inhibitors of ELG1-dependent DNA repair in HEK293T cells; HEK293T ELG1-luciferase reporter, luminescence, 16 h; DNA damage induced by 5-fluorouridine; Potency, µM (doses to about 46.1 µM), inactives show at the highest dose activity change, negative = inhibition, most hits filed as inhibitors; 330,000 tested, 2.3% active; AID 504467; also: potency is read from the fitted curve at half-maximal effect; nearly all actives have a fitted effect of over 55% in size
#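 Luminescence from the luciferase reporter, measured 30 min after ONE-Glo reagent at room temperature, was the read-out. Beforehand, 2,000 cells per well were exposed for 16 hr at 37 °C to 5-fluorouridine together with compound or vehicle.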
# DT40 TDP1 CPT: DT40-hTDP1 cell growth loss with CPT; 420,000 tested, 12% active; Potency, µM (highest dose often 46.2 µM), inactives show at the top dose activity change, negative = growth inhibition, hits mostly inhibitors; chicken DT40 Tdp1-/-;hTDP1 cells + 20 nM CPT, ATP luminescence, 48 h; also: potency is read from the fitted curve at half-maximal effect; nearly all actives have a fitted effect of over 55% in size
#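 Cell growth measured by CellTiter-Glo luminescence after a minimum 48 h, 37 C compound exposure with 20 nM CPT in Tdp1-knockout DT40 cells stably expressing hTDP1, seeded 400/well; qHTS titration format.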
# IL-1B inflam inh: inhibitors of inflammasome signaling (IL-1 beta secretion); THP-1 LPS/ATP IL-1B secretion, AlphaLISA, 16 h; hits give low values; activity change, % at 57.5 µM; 360,000 tested, 4.7% active; AID 743279; in the data active = activity change below about -50%; inconclusive = mostly about -30% to -49%
#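 THP-1 cells pretreated 1 hr with compounds (up to 57.5 uM final), then stimulated with LPS (250 ng/mL final) plus ATP (1.25 mM final); secreted IL-1B measured by AlphaLISA after 16 hr, decreased signal indicating inhibition.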
# HT1080-NT tox: kills 2HG-producing HT-1080-NT fibrosarcoma cells. Potency, µM (series often up to 46.1 µM), for inactives: top-dose activity, negative = less viability, hits mostly cytotoxic. 360,000 tested, 1.6% active. HT-1080-NT fibrosarcoma viability, CellTiter-Glo ATP luminescence, 48 h;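 also: NT is the 2HG producing partner of a matched IDH1 knockdown line; potency is read from the fitted curve at half-maximal effect; 0% = DMSO-treated cells and -100% = media-only wells without cells; nearly all actives have a fitted effect of over 55% in size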
#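 Compounds were tested in concentration-response format on HT-1080-NT cells for 48 hours at 37 degrees C. Cell viability came from CellTiter-Glo luminescence; curves were classified by r2, response magnitude and activity.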
# The depositor's hits bear a star; ? = inconclusive; nt = no result given; [ ] = another dose, or the depositor's remark. Compounds with a hit are over-represented: about 19% of the library has one in this group of screens. Unless noted, calls follow the shape of the dose curve; as a rule, active = well fitted curve in the direction sought with a large enough effect; inconclusive = small, poorly fitted or top-dose-only effect, or another doubt; inactive = no such curve, though single readings can be large; an effect the other way counts as inactive or inconclusive. Unless noted, % is scaled to controls: 0 for no effect and ±100 for the full control effect.
SMILES,DT40 TDP1 no CPT,HT1080 IDH1KD tx,ELG1 repair inh,DT40 TDP1 CPT,IL-1B inflam inh,HT1080-NT tox
Cc1c(CN(C)C)c2c(n1C)C(=O)c1ccc(Br)cc1-2,?,3%[9.24 µM],-28%,?,nt,?
COc1ccc(C(=O)CC(=O)C(=O)Nc2ccc(C)c(Cl)c2)cc1,16µM*,5%,?,?,-20,-9%
CC(Cc1ccccc1)NC(=O)c1cc([N+](=O)[O-])ccc1Cl (stereo unspecified),-6%,-3%,1%,-7%,?,0%
COc1cc(/C=C/c2cc(C(F)(F)F)[nH]c(=O)n2)cc(OC)c1OC,?,29µM*,?,?,-101*,?
NC(=O)C1CCN(C(=O)CCCCCn2c(=O)[nH]c3ccsc3c2=O)CC1,-1%,10%,?,1%,1,10%
CNc1nc(C)c([N+](=O)[O-])c(Nc2ccc(OC)cc2)n1,23µM*,-15%,-5%,?,8,3%
C[C@H]1C(=O)N(C)CCN1C(=O)c1ccc(OC2CCN(CCc3ccccc3)CC2)cc1,0%,0%,nt,0%,-7,10%
Cc1ccc(-c2csc(N/N=C/c3ccco3)n2)cc1,?,-21%,?,?,-6,-7%
COc1ccc(S(=O)(=O)NCC(=O)NCc2cc(=O)n(C)c(=O)n2C)cc1,10%,13%,0%,3%,19,23%
O=c1c2c3c(sc2n(CCN2CCCC2)c(=O)n1Cc1ccco1)CCCCC3,12µM*,-3%,0%,8.2µM*,?,2%
CCCCCn1c(C)c2c(OCC)cccc(=O)c2c1C,?,-2%,-10%,23µM*,-2,0%
COc1ccc(CNC(=O)C2CCN(S(=O)(=O)Cc3ccccc3)CC2)cc1,-6%,nt,nt,?,nt,nt
CCOC(=O)c1cnc2ccccc2c1Nc1cccc(OC)c1,16µM*,nt,nt,?,nt,nt
CCOc1ccc(OCc2ccc(C(=O)NN=Cc3ccc[nH]3)cc2)cc1,-11%,?,?,-11%,?,0.65µM*
CC(C)Nc1nc(NCCOc2ccccc2)c2sccc2n1,9.2µM*,23µM*,nt,21µM*,-72*,26µM*
COc1ccc2c(c1)c(=O)c(S(=O)(=O)c1ccc(C)cc1)cn2Cc1ccccc1C,18µM*,nt,nt,?,nt,nt
c1coc(Cn2c(SCc3nc4ccccc4[nH]3)nnc2-c2cnccn2)c1,23µM*,-3%,?,?,10,-17%
O=C(CSc1nnc2c(n1)[nH]c1ccccc12)Nc1ccc(S(=O)(=O)Nc2ncccn2)cc1,-1%,1%,13%,-22%,2,-2%
CCCCCOc1ccc(Cn2c(=O)oc3ccccc32)cc1,-13%,nt,nt,-13%,nt,nt
COc1ccc(C(=O)C2CCN(CC(=O)Nc3ccc(C)cc3)CC2)cc1,29µM*,-7%,1%,-22%,-10,?
O=c1cc(Nc2ccc3c(c2)OCCO3)[nH]c(=O)n1C1CCCCC1,16µM*,?,?,15µM*,16,?
O=C([C@@H]1CC=C[C@@H]2CCN(C3CCCCC3)C(=O)[C@@H]21)N1CCOCC1,-9%,nt,nt,0%,nt,nt
O=C(NC(=S)N1CCCCCC1)c1ccc(Cl)cc1Cl,?,-4%,-20%,?,17,-4%
COc1cccc(/C=N/NC(=O)c2cc3c(OC)cccc3[nH]2)c1O,6.5µM*,?,?,5.2µM*,69,?
CCOCCn1c(CN2CCCC(C)C2)nc2c1c(=O)n(C)c(=O)n2C (stereo unspecified),11%,15%,1%,-1%,5,2%
SMILES,DT40 TDP1 no CPT,HT1080 IDH1KD tx,ELG1 repair inh,DT40 TDP1 CPT,IL-1B inflam inh,HT1080-NT tox
Cc1ccc(Cl)cc1NC(=S)NCc1cccn1C,18µM*,2%,-4%,?,-8,-3%
Cc1cc(CNC[C@H]2O[C@@H](n3cnc4c(N)ncnc43)[C@H](O)[C@@H]2O)no1,-26%,-2%,nt,-28%,18,?
O=C(c1ccc(Br)cc1)N1CCC(C(=O)N2CCN(Cc3ccccc3)CC2)CC1,?,-15%,-28%,?,0,-3%
CCC(C)CCN1C(N(C)C)=NC[C@@H]1Cc1ccccc1 (stereo partly specified),?,-6%,-5%,12µM*,9,-1%
COc1ccc(C2CC(c3ccccc3)=NN2C(=O)CCC(=O)O)cc1 (stereo unspecified),-18%,10%,1%,8%,-4,18%
CCOC(=O)[C@]12CCC=C1N(Cc1cccc3ccccc13)C(=O)[C@H](CC(=O)N1CCCCC1)C2,26µM*,?,nt,?,-13,-29%
O=C(Nc1ccc(Br)cc1Cl)c1cnn2c1NC(=C1CC1)C=C2C(F)F,-6%,nt,nt,-5%,nt,nt
CN1CCCC(OC(=O)c2ccc(S(=O)(=O)N(C)C)cc2)C1 (stereo unspecified),-10%,2%,?,-2%,10,-1%
Cc1cc(C)c(NC(=O)CN2C(=O)CCn3nc(-c4cccn4C)cc32)c(C)c1,11%,nt,nt,4%,nt,nt
O=C(c1ccccc1Cc1ccccc1)N1CCN(S(=O)(=O)c2ccccc2Br)CC1,?,2%,-16%,?,-61*,3%
Cc1ccc(C(=O)N2CCN=C2SCc2ccc([N+](=O)[O-])cc2)cc1,15µM*,-13%,?,?,?,-5%
O=C(CNc1cccc([N+](=O)[O-])c1)NCCCc1ccccc1,?,-5%,-2%,-3%,-96*,-6%
Cc1c(C(=O)N/N=C/c2ccccc2)[nH]c2ccc(Cl)cc12,6.5µM*,15µM*,10%,9.2µM*,29,18µM*
O=C(NC(=S)Nc1ccc(N2CCOCC2)cc1)c1cccc(Cl)c1Cl,4%,15%,-8%,8%,9,24%
Cc1nccn1CCOc1ccc(Cl)cc1,-3%,4%,-12%,23%,-9,3%
